Screening results (PubChem)
VACV Venus inh: vaccinia inhibition (Venus reporter). Vaccinia virus Venus reporter expression, fluorescence. AID 720580. Potency, µM (titrated, usually from 36.5 µM), inactives show at the top dose activity change, negative = inhibition, hits mostly inhibitors. actives 0.46% (n = 330,000); calls by dose curve; tested in A549 cells; further: potency means the concentration at half of the fitted maximal effect; nearly all actives have a fitted effect of over 30% in size
HCMV antiviral: human cytomegalovirus inhibition | actives 4.5% (n = 410,000) | activity change, negative = inhibition, % at 57.5 µM | AID 1259415 | HFF cells, HCMV-luciferase reporter, 72 h; active compounds read low; in the data active means activity change below about -60%; inconclusive means no clear call, values can overlap the other calls; inactive means above about -39%
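Screen run at 2 compound doses on HFFs infected with reporter HCMV, MOI 1 PFU/cell. Luciferase activity from cell lysates at 72 h post infection gave inhibition relative to buffer-only and Salinomycin wells.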
FMDV antiviral: foot and mouth disease virus antiviral activity | Potency, µM (highest dose often 57.9 µM), without a hit: at the top dose activity change, negative = inhibition, most hits filed as inhibitors | FMDV antiviral cell-based qHTS | actives 1.2% (n = 410,000); calls by dose curve; tested in HEK293T cells; further: read-out not given here; potency means the concentration at half of the fitted maximal effect; nearly all actives have a fitted effect of over 45% in size
VACV mCherry inh: inhibitors of vaccinia virus infection (mCherry reporter signal) | Vaccinia virus mCherry reporter infection, fluorescence | Potency, µM (titrated, usually from 36.5 µM), for inactives: at the top dose activity change, negative = inhibition, most hits filed as inhibitors | actives 0.63% (n = 310,000) | AID 720579; calls by dose curve; tested in A549 cells; further: potency means the concentration at half of the fitted maximal effect; nearly all actives have a fitted effect of over 35% in size
HCV inh: blocks hepatitis C virus; Huh7.5.1 HCVcc-Cre infection, luciferase reporter, 44 h; Potency, µM (series often up to 41.8 µM), for inactives: top-dose activity change, negative = inhibition, most hits filed as inhibitors; actives 3.4% (n = 340,000); AID 651820; active means well fitted inhibition curve with a large enough effect; inconclusive means small, poorly fitted or top-dose-only effect, or another doubt; inactive means no such curve, though single readings can be large or run the other way; further: potency means the concentration at half of the fitted maximal effect
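Whole-lifecycle infectious HCVcc-Cre system; cells 1,000/well, compound then virus (~0.5 moi) added 4 h after plating, 44 h culture. Luciferase read 15 sec following 15 min substrate incubation, room temp.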
Numbers without * were called inactive; [ ] = dose if it differs, or a comment. Only some compounds are listed: those with a hit (about 7.3% of all), similar ones and a draw of the others. On the % scale 0 is the no-effect control and ±100 the full control effect.

For Cn1cnnc1SCC(=O)c1cc2ccccc2o1 the results were HCMV antiviral inconclusive, FMDV antiviral 14% and HCV inh 3%.
COc1ccc(CN(C)C(=O)Cn2cnc3c(SC)nc(N)nc32)cc1OC was read as VACV Venus inh -12%, HCMV antiviral -24, FMDV antiviral 0%, VACV mCherry inh inactive and HCV inh 4.5µM*.
`Cc1nc(-c2ccc(NC(=O)c3ccco3)cc2)cs1` gave HCMV antiviral -84*, FMDV antiviral 11µM* and HCV inh -22%.
Nc1ccc2c(c1)C(=NO)c1cc([N+](=O)[O-])ccc1-2 was read as VACV Venus inh 199%, HCMV antiviral -85*, FMDV antiviral -19%, VACV mCherry inh inconclusive and HCV inh inconclusive.
`CCOc1ccc(Cl)cc1/C=N/NC(N)=O` gave VACV Venus inh -8%, HCMV antiviral 32, FMDV antiviral 6%, VACV mCherry inh inactive and HCV inh 14µM*.
COc1ccc(NC(=O)Cn2c(=O)oc3cc(S(=O)(=O)NCc4ccccc4)ccc32)c(OC)c1 was read as VACV Venus inh -14%, HCMV antiviral 0, FMDV antiviral -3% and VACV mCherry inh -15%.
Screening CC(CNC(=O)CCc1cn(Cc2ccccc2Cl)c2ccccc12)c1ccccc1 (configuration not stated) returned VACV Venus inh -13%, HCMV antiviral -24, FMDV antiviral -7% and VACV mCherry inh -11%.
For Cn1c(SCC(=O)c2cc3ccccc3o2)nnc1-c1ccccc1 the results were VACV Venus inh -7%, HCMV antiviral -60*, FMDV antiviral 17%, VACV mCherry inh -11% and HCV inh inconclusive.
CC(C)n1cc(CN2CCC(C(=O)Nc3cccc(-c4cscn4)c3)CC2)cn1 was read as HCMV antiviral -8, FMDV antiviral -24% and HCV inh inconclusive.
Cc1ccc(-n2cc3c(c2-c2ccccc2Br)c(=O)n(C)c(=O)n3C)cc1N was read as VACV Venus inh -15%, HCMV antiviral -27, FMDV antiviral -25% and VACV mCherry inh -15%.
For COc1ccccc1NC(=O)Cc1csc(NC(=S)Nc2ccccc2)n1 the results were HCMV antiviral -6, FMDV antiviral inconclusive and HCV inh 13µM*.
For CCc1ccc(Nc2nc(-c3cc4cccc(OC)c4oc3=O)c(CC)s2)cc1 the results were VACV Venus inh -16%, HCMV antiviral inconclusive, FMDV antiviral -3% and VACV mCherry inh -14%.
Nc1nc(-c2ccco2)nn1S(=O)(=O)c1ccccc1 was read as VACV Venus inh -1%, HCMV antiviral 2, FMDV antiviral 10%, VACV mCherry inh -8% and HCV inh 13%.
Screening CCOc1ccc(NC(=O)Nc2cccn(Cc3ccccc3)c2=O)cc1 returned VACV Venus inh inconclusive, HCMV antiviral -84*, FMDV antiviral inconclusive, VACV mCherry inh inconclusive and HCV inh 10µM*.
`COc1cccc(NC(=O)Nc2nc(SC)ns2)c1` gave VACV Venus inh -15%, HCMV antiviral inconclusive, FMDV antiviral -6%, VACV mCherry inh inconclusive and HCV inh -9%.
`COc1cccc(C(=O)C2CN(C)CC2c2ccc(Cl)cc2)c1` (configuration not stated) gave VACV Venus inh -17%, HCMV antiviral -32, FMDV antiviral -18%, VACV mCherry inh -23% and HCV inh -1%.
For OC[C@@H](O)C(O)[C@H](O)CO the results were VACV Venus inh -12%, FMDV antiviral 0% and VACV mCherry inh -17%.
Screening CC1Cc2ccccc2N1C(=O)CSc1nc2c(c(=O)n(C)c(=O)n2C)n1Cc1ccccc1 (configuration not stated) returned VACV Venus inh -3%, HCMV antiviral -97*, FMDV antiviral -12%, VACV mCherry inh -13% and HCV inh 3.5µM*.
COc1cc(OC)c(NC(=O)C2CCN(S(=O)(=O)c3ccc4c(c3)CC(C)N4C(C)=O)CC2)cc1Cl (configuration not stated) was read as HCMV antiviral -19, FMDV antiviral inconclusive and HCV inh inconclusive.
`COc1ccc(-c2cc(C(=O)Nc3ccc(S(=O)(=O)Nc4ncccn4)cc3)c3ccccc3n2)cc1` gave HCMV antiviral 48, FMDV antiviral 11% and HCV inh 0%.
C#CCn1c2ccccc2c2nc3ccccc3nc21 was read as VACV Venus inh -9%, HCMV antiviral 2, FMDV antiviral 0%, VACV mCherry inh -23% and HCV inh 20%.
Screening Cc1nc(N2CCN(C(=O)c3cccs3)CC2)c2c3c(sc2n1)CCCC3 returned VACV Venus inh inconclusive, HCMV antiviral -21, FMDV antiviral 25µM*, VACV mCherry inh inconclusive and HCV inh 11µM*.
`S=C(NCc1ccccc1)NCc1ccccc1` gave VACV Venus inh -4%, HCMV antiviral inconclusive, VACV mCherry inh -12% and HCV inh -8%.
Screening O=C(Nc1ccc(Cl)cc1)c1ccc(OCC2CCCO2)cc1 (configuration not stated) returned VACV Venus inh -13%, HCMV antiviral -25, FMDV antiviral 7%, VACV mCherry inh -23% and HCV inh -30%.
`N#Cc1cc(C(=O)c2cc(Cl)ccc2O)cn(-c2ccccc2)c1=O` gave VACV Venus inh -15%, HCMV antiviral -1, FMDV antiviral -20%, VACV mCherry inh inactive and HCV inh 10%.
`Cc1ccccc1NC(=O)c1nc(S(C)(=O)=O)ncc1Cl` gave HCMV antiviral -99*, FMDV antiviral inconclusive and HCV inh inconclusive.
COC(=O)CCCC(=O)N1CCOCCN(C(=O)CCCC(=O)OC)CCOCC1 was read as VACV Venus inh -12%, HCMV antiviral -101*, FMDV antiviral -15% and HCV inh 14%.
Cc1ccc(CN2C[C@H](Sc3ccccn3)C[C@H]2C(=O)Nc2ccc3sc(C)nc3c2)c(C)c1 was read as VACV Venus inh -14%, FMDV antiviral 6% and VACV mCherry inh -13%.
Screening O=C(Nc1ccccc1F)c1nc(S(=O)(=O)Cc2ccccc2F)ncc1Cl returned VACV Venus inh inconclusive, HCMV antiviral -109*, FMDV antiviral inconclusive and VACV mCherry inh inactive.
`O=C(NCc1cccs1)c1nn(-c2ccccc2F)nc1CO` gave VACV Venus inh -25%, HCMV antiviral -66*, FMDV antiviral inconclusive and VACV mCherry inh -23%.
`C/C(=N\NC(=S)NCc1ccccc1)c1ccc(Br)cc1` gave VACV Venus inh -12%, HCMV antiviral 378, FMDV antiviral -1%, VACV mCherry inh -18% and HCV inh inconclusive.
O=C(N/N=C/c1c(O)ccc2ccccc12)c1ccc(CO)nc1 was read as VACV Venus inh -20%, HCMV antiviral -99*, FMDV antiviral -11%, VACV mCherry inh inconclusive and HCV inh 11µM*.
